Values joined by “and” are separate entries in the source; they are usually repeats but may differ in a detail not shown here. Identical values can stand only once. Records with an inconclusive call do not appear. Active and inactive are the calls of the source. Rule for the calls, unless noted: active = hit-call score of the fitted dose curve at least 0.9, where 1 is the maximum; inconclusive = response in the unintended direction; inactive = score below 0.9.
Columns and labels:
[1] = read-out: X-box binding protein 1 (XBP1), XBP1 (gene 7494); test: LTEA_HepaRG_XBP1: Life Technologies and Expression Analysis (LTEA) Assay for X-box binding protein 1 (XBP1) using HepaRG (AID 2283540; active = hit-call score of the fitted dose curve at least 0.9, where 1 is the maximum; inactive = score below 0.9); conditions: mRNA level, 48 h; actives raise or lower the signal
How it was run: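 XBP1 transcript by qRT-PCR (housekeeping-normalized: ACTB, GAPDH, POLR2A) after 48 h chemical treatment of HepaRG cells, 8-point half-log series topping at 100 uM, vehicle 0.5% DMSO. Gain and loss of signal fitted relative to DMSO.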

[2] = LTEA_HepaRG_LDH_cytotoxicity: Cytotoxicity Assessment in the Life Technologies and Expression Analysis (LTEA) Assay (AID 2283563);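 for AC50: LDH activity released into spent culture medium as a marker of cell death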
How it was run: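 LDH release into culture medium read after 48 h chemical treatment of HepaRG cells. Duplicate wells, eight-point half-log series topping at 100 uM, 0.5% DMSO vehicle and baseline.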

[3] = ATG_XTT_Cytotoxicity: Cytotoxicity Assessment in the Attagene TRANS-FACTORIAL HepG2 Assay (AID 2283584);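 for AC50: cells exposed to compound for 24 h before reading; active means loss of viability signal versus DMSO baseline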
How it was run: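 Viability endpoint from XTT after 24 h chemical exposure of reporter-transfected human HepG2 liver cells; signal loss fitted relative to DMSO negative control.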

[4] = TOX21_p53_BLA_p2_viability: Viability Assessment in the Tox21 HCT-116 p53 Agonism Beta-lactamase Assay, Phase 2 (AID 2283591);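 note: compound exposure lasted 16 h at 37 °C; actives lower the ATP signal meaning cytotoxicity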
How it was run: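 Cytotoxicity readout: CellTiter-Glo ATP luminescence, 30 min at room temperature, after the beta-lactamase read. Cells were HCT116 exposed 16 h at 37C to compounds pin-transferred at 217-fold dilution from DMSO stocks.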

[5] = TOX21_p53_BLA_p3_viability: Viability Assessment in the Tox21 HCT-116 p53 Agonism Beta-lactamase Assay, Phase 3 (AID 2283593);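 note: cells exposed to compound for 16 h before reading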
How it was run: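 Cellular ATP was quantified by CellTiter-Glo luminescence, read after 30 min at room temperature. Beforehand, HCT116 cells (4000/well) received compound 5 h post-seeding, 217-fold diluted from DMSO, then incubated 16 h at 37C.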

[6] = molecular target: Cellular tumor antigen p53 (Homo sapiens) (UniProt P04637); test: TOX21_p53_BLA_p3_ratio: Tox21 HCT-116 p53 Agonism Beta-lactamase Assay, Ratio, Phase 3 (AID 2283596)
How it was run: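 Cells were seeded at 4000/well, rested 5 h at 37C, then dosed with DMSO compound solutions (217-fold dilution) for 16 h. CCF4-AM substrate was loaded for 2 h at room temperature, and the 460/530 nm emission ratio was fitted for gain of signal versus DMSO.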

[7] = TOX21_p53_BLA_p4_viability: Viability Assessment in the Tox21 HCT-116 p53 Agonism Beta-lactamase Assay, Phase 4 (AID 2283597);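 note: hits lower the luminescence signal meaning cytotoxicity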
How it was run: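 Cytotoxicity as reduced cellular ATP (CellTiter-Glo luminescence, 30 min room temperature), measured in the same wells following the CCF4 FRET p53 reading. Human HCT-116 cells received compounds in DMSO (217-fold dilution) for 16 h.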

[8] = TOX21_p53_BLA_p5_viability: Viability Assessment in the Tox21 HCT-116 p53 Agonism Beta-lactamase Assay, Phase 5 (AID 2283600)
How it was run: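 Viability came from CellTiter-Glo ATP luminescence, read after 30 min at room temperature. Before this, HCT-116 p53-bla cells (4000/well) had 16 hours of compound exposure at 37C, with DMSO stocks diluted 217-fold on transfer.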

[9] = molecular target: Cellular tumor antigen p53 (Homo sapiens) (UniProt P04637); test: TOX21_p53_BLA_p4_ratio: Tox21 HCT-116 p53 Agonism Beta-lactamase Assay, Ratio, Phase 4 (AID 2283601)
How it was run: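 Signal is the blue/green (460nm/530nm) ratio of cleaved versus uncleaved CCF4-AM substrate, read after 2 h substrate loading. Cells were HCT116 carrying the p53-responsive beta-lactamase reporter, dosed 16 h at 37C, 5% CO2; CellTiter-Glo measured in parallel.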

[10] = Tanguay_ZF_120hpf_MORT_legacy: (Legacy) Oregon State University Tanguay Lab 120 Hour Post-fertilization zebrafish Assay for Mortality (AID 2283633);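 for AC50: fitted as increase in binary mortality versus DMSO negative control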
How it was run: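 Static waterborne exposure from 6 to 120 hpf at 28C of single dechorionated wild-type (5D) embryos per well, 0.64% DMSO final. Death recorded present/absent by brightfield at 24 and 120 hpf.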

[11] = Tanguay_ZF_120hpf_YSE_legacy: (Legacy) Oregon State University Tanguay Lab 120 Hour Post-fertilization zebrafish Assay for Yolk Sac Edema (AID 2283634)
How it was run: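 Presence or absence of yolk sac edema was recorded at 120 hpf in surviving larvae. These were wild-type Tropical 5D embryos, chorion removed at 4 hpf, held in static exposure at 28C from 6 hpf with 0.64% DMSO vehicle.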

[12] = Tanguay_ZF_120hpf_AXIS_legacy: (Legacy) Oregon State University Tanguay Lab 120 Hour Post-fertilization zebrafish Assay for Body Axis Malformation (AID 2283635)
How it was run: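 Binary scoring of axis defects at 120 hpf under brightfield, fitted positive versus DMSO. Tropical 5D embryos, chorion removed by pronase at 4 hpf, were singly exposed in sealed, dark plates at 28C from 6 hpf; DMSO 0.64% final.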

[13] = Tanguay_ZF_120hpf_EYE_legacy: (Legacy) Oregon State University Tanguay Lab 120 Hour Post-fertilization zebrafish Assay for Eye Malformation (AID 2283636);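 note: binary presence or absence of eye malformation scored by brightfield in 120 hpf larvae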
How it was run: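 Binary brightfield scoring of eye defects at 120 hpf after static exposure from 6 hpf of single pronase-dechorionated wild-type embryos (28C, 0.64% DMSO). Non-mortality endpoints omitted where embryos died; fit vs DMSO.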

[14] = Tanguay_ZF_120hpf_SNOU_legacy: (Legacy) Oregon State University Tanguay Lab 120 Hour Post-fertilization zebrafish Assay for Snout Malformation (AID 2283637)
How it was run: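 Binary snout-malformation call at 120 hpf in wild-type 5D embryos, chorion removed by pronase, under static exposure from 6 hpf at 28C (0.64% DMSO). Embryos dying by 24 or 120 hpf excluded.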

[15] = Tanguay_ZF_120hpf_OTIC_legacy: (Legacy) Oregon State University Tanguay Lab 120 Hour Post-fertilization zebrafish Assay for Otic Vesicle Malformation (AID 2283639)
How it was run: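 Wild-type zebrafish larvae, whole-embryo exposure from early stage to 120 hpf at 28C. Binary brightfield scoring of otic vesicle morphology, fitted in the positive direction against the DMSO baseline.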

[16] = Tanguay_ZF_120hpf_PE_legacy: (Legacy) Oregon State University Tanguay Lab 120 Hour Post-fertilization zebrafish Assay for Pericardial Edema (AID 2283640)
How it was run: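 Scoring was binary, by brightfield microscopy at 120 hpf, and skipped where mortality occurred. Wild-type embryos were kept under sealed, foil-covered static exposure at 28C in 0.64% (vol/vol) DMSO.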

[17] = Tanguay_ZF_120hpf_SOMI_legacy: (Legacy) Oregon State University Tanguay Lab 120 Hour Post-fertilization zebrafish Assay for Somite Malformation (AID 2283647)
How it was run: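 Binary somite-defect scoring at 120 hpf, omitted for embryos that died, in wild-type (Tropical 5D) zebrafish with chorion removed by pronase at 4 hpf; static exposure began 6 hpf, single embryos per well, 28C, 0.64% DMSO; fitted positive versus DMSO.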

[18] = Tanguay_ZF_120hpf_PFIN_legacy: (Legacy) Oregon State University Tanguay Lab 120 Hour Post-fertilization zebrafish Assay for Pectoral Fin Malformation (AID 2283648);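 note: each larva judged yes or no for fin defect by brightfield with dead larvae skipped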
How it was run: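 Pectoral fin malformation was recorded as a binary endpoint at 120 hpf in wild-type Tropical 5D larvae, which had been dechorionated and exposed statically from 6 hpf at 28C in 0.64% DMSO. Dead embryos were excluded.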

[19] = molecular target: Cellular tumor antigen p53 (Homo sapiens) (UniProt P04637); test: TOX21_p53_BLA_p5_ratio: Tox21 HCT-116 p53 Agonism Beta-lactamase Assay, Ratio, Phase 5 (AID 2283599)
How it was run: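 Beta-lactamase reporter ratio (blue 460 nm over green 530 nm, 405 nm excitation) after 2 h CCF4-AM loading, in HCT-116 cells exposed 16 h at 37 C to compounds pinned at 217-fold dilution. Increases relative to DMSO baseline scored.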

Measured: AC50

Cellular tumor antigen p53 (Homo sapiens), sequence (P04637 whole entry, looked up): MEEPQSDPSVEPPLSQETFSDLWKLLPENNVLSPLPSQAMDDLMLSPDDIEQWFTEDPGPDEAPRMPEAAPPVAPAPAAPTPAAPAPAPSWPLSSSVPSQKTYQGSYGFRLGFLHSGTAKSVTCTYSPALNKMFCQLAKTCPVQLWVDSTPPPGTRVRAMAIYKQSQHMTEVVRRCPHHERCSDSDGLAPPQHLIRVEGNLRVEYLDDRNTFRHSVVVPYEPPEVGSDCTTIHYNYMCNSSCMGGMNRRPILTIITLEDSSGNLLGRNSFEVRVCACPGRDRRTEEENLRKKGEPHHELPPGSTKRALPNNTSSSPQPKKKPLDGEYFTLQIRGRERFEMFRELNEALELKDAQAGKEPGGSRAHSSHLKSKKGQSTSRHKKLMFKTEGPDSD

CC(C)(C)c1cc(O)ccc1O
inactive: [1] | [2] | [3] | [4] | [5] | [6] | [7] | [8] | [9] | [11] | [12] | [13] | [14] | [15] | [16] | [17] | [18]
active: [10] 32 µM

CCN1CCC2(CC1)COc1cc3c(cc12)N(C(=O)c1ccc(-c2ccc(-c4nnc(C)o4)cc2C)cc1)CC3
inactive: [6] | [19] | [10] | [11] | [12] | [13] | [14] | [15] | [16] | [17] | [18]
active: [1] 27.4 µM | [2] 24.6 µM | [4] 54.7 µM | [5] 67.5 µM | [7] 45.7 µM | [8] 64.2 µM | [9] 57.4 µM

CCOP(=S)(OCC)Oc1nc(Cl)c(Cl)cc1Cl
inactive: [1] | [2] | [4] | [5] | [6] | [7] | [9] | [10] | [11] | [12] | [13] | [14] | [15] | [16] | [17]

Fc1ccc(C2(Cn3cncn3)OC2c2ccccc2Cl)cc1 (stereo not drawn)
inactive: [3]

CC1(C)Cc2cccc(O)c2O1
inactive: [3]

CC(=O)[O][Hg][c]1ccccc1
active: [1] 11.6 µM | [2] 0.688 µM | [3] 8.24 µM | [4] 2.74 µM and 2.65 µM and 3.55 µM | [5] 254 nM and 422 nM and 682 nM | [6] 1.46 µM and 1.07 µM and 1.23 µM | [7] 3.63 µM and 4.05 µM and 3.54 µM | [8] 1.5 µM and 1.56 µM and 2.25 µM | [9] 7.28 µM and 2.97 µM and 7.86 µM | [10] 0.179 µM
inactive: [11] | [12] | [13] | [14] | [15] | [16] | [17] | [18]

CN(C)N=O
inactive: [1] | [2] | [3] | [5] | [6] | [7] | [19] | [8] | [9] | [10] | [11] | [13] | [14] | [15] | [16] | [17]

CC1CN1P(=O)(N1CC1C)N1CC1C (stereo not drawn)
inactive: [3]

— PubChem BioAssay (EPA / NIEHS)
